Marburg entry inh = inhibitors of Marburg virus binding or cell entry; Marburg virus pseudotyped entry inhibition, cell reporter; Potency, µM (doses to about 37.8 µM), actives largely listed as inhibitors; 1.8% of 300,000 active; AID 540276; calls by dose curve; tested in HEK293 cells
Lassa entry inh = Lassa virus entry inhibition; Lassa virus pseudotype entry inhibition, cell reporter; 1.2% of 300,000 active; Potency, µM (top dose mostly 37.9 µM), actives largely listed as inhibitors; calls by dose curve; tested in HEK293 cells; further: nearly all actives have a fitted effect of over 50% in size
HCV inh = HCV inhibition; Potency, µM (highest dose often 41.8 µM), hits mostly inhibitors; Huh7.5.1 HCVcc-Cre infection, luciferase reporter, 44 h; 3.4% of 340,000 active; AID 651820
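Compounds are dispensed onto cells plated 4 h earlier at 1,000 per well, with HCVcc-Cre virus (about 0.5 moi) added next. Following 44 h of culture, luminescent signal is measured for 15 sec after 15 min with substrate at room temperature.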
Sm TGR inh = inhibitors of Schistosoma mansoni thioredoxin glutathione reductase. 3% of 360,000 active. purified TGR, DTNB reduction, TNB absorbance 405 nm. Potency, µM (top dose mostly 114 µM), most hits filed as inhibitors. Q962Y6. AID 485364; further: nearly all actives have a fitted effect of over 60% in size
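Kinetic colorimetric format: TGR-catalysed, NADPH-driven DTNB reduction monitored via TNB absorbance. Enzyme dispensed at 20 nM; compound exposure 15 min at room temperature before reaction start.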
RE007 growth inh = less growth of the S. pombe RE007 Vpr strain. AID 651644. Potency, µM (doses to about 92.2 µM), actives largely listed as inhibitors. 0.21% of 360,000 active. S. pombe RE007 Vpr strain, BacTiter-Glo ATP luminescence, 24 h; active means well fitted falling curve with a large enough effect; inconclusive means small, poorly fitted or top-dose-only effect; inactive means no such curve, though single readings can be large or run the other way; further: nearly all actives have a fitted effect of over 50% in size
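Fission yeast RE007 carrying one integrated HIV-1 vpr copy, seeded at OD 0.01 in PMG+AL medium with 23 nL pinned compound. Grown 24 h at 30 degrees; viability read by BacTiter-Glo luminescence after 5 min.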
FMDV inh = foot and mouth disease virus antiviral activity; FMDV antiviral cell-based qHTS; Potency, µM (titrated, usually from 57.9 µM), actives largely listed as inhibitors; 1.2% of 410,000 active; calls by dose curve; tested in HEK293T cells; further: read-out not given here; nearly all actives have a fitted effect of over 45% in size
Of the large screens only hits and unclear results are named; the others gave an inactive call. The list is not random: actives were taken first. Their share in the collection is about 7.2%. Unless noted, the call rests on the fitted dose curve; in most records, active means well fitted curve in the direction sought with a large enough effect; inconclusive means small, poorly fitted or top-dose-only effect, or another doubt; inactive means no such curve, though single readings can be large; an effect the other way counts as inactive or inconclusive.

COC(=O)[C@@H]1C[C@@]2(O)[C@@H](O)[C@@H](O)[C@@H](O)C[C@H]2N1Cc1ccc(Cl)cc1	Sm TGR inh 40µM (no result: Marburg entry inh, Lassa entry inh)
CCN(CC(=O)Nc1ccc(OC)cc1)CC(=O)Nc1ccc(Cl)cc1F	none
O=C(OCC(=O)c1c[nH]c2ccccc12)c1ccc([N+](=O)[O-])s1	HCV inh inconclusive, Sm TGR inh inconclusive, RE007 growth inh inconclusive
CC(C)Oc1ccc(Cc2cnc(=S)[nH]c2N)cc1	Sm TGR inh 71µM (no result: Marburg entry inh, Lassa entry inh)
COc1ccc(CCN(C)CC(O)c2ccccc2)cc1OC (configuration not stated)	none
O=C(NCCC1=CCCCC1)C1CCC(CNc2nc(=S)[nH]c3ccccc23)CC1 (configuration not stated)	HCV inh inconclusive (no result: Lassa entry inh)
CCOC(=O)C(C#N)C(Cc1ccccc1)c1ccco1 (configuration not stated)	Sm TGR inh 45µM
COc1ccc(C2CC(=O)N(C)c3ccccc3S2)cc1 (configuration not stated)	none
COCc1ccc(CN2CCOc3c(cc(-c4cc(C)c5cccc(OC)c5n4)cc3OC)C2)o1	none (no result: Marburg entry inh, Lassa entry inh, HCV inh, Sm TGR inh, RE007 growth inh)
Cc1ccc(C)c(N2CCN(S(=O)(=O)c3cnc(N)nc3)CC2)c1	none (no result: Marburg entry inh, HCV inh, RE007 growth inh)
CN(CCc1ccccc1)C(=O)c1ccc(NC(=O)Cc2ccc(NC(=O)C3CCCN(C(=O)CCc4ccccc4)C3)cc2)cc1 (configuration not stated)	HCV inh 0.56µM, FMDV inh inconclusive (no result: Marburg entry inh, Lassa entry inh, Sm TGR inh)
COc1ccc(C(C(=O)NC2CCCCC2)N(Cc2ccco2)C(=O)CNC(=O)c2ccco2)cc1 (configuration not stated)	none (no result: Sm TGR inh)
CC1=C(c2ccc(Cl)cc2)S(=O)(=O)N=C1N1CCN(c2cccc(C(F)(F)F)c2)CC1	Marburg entry inh inconclusive (no result: HCV inh, RE007 growth inh)
C=C1C(=O)OC2C=C(C)CCC=C(C)CCC12 (configuration not stated)	none (no result: Marburg entry inh, Lassa entry inh, HCV inh, Sm TGR inh, RE007 growth inh)
CN(CCc1ccccc1)C(=O)c1ccc(NC(=O)Cc2ccc(NC(=O)C3CCN(C(=O)CCc4ccccc4)CC3)cc2)cc1	HCV inh 25µM, FMDV inh inconclusive (no result: Marburg entry inh, Lassa entry inh, Sm TGR inh)
COC(=O)c1cc2c(ccn2-c2ccc(F)cc2)n1Cc1ccc(OC(C)=O)cc1	Lassa entry inh inconclusive, HCV inh 8.9µM
CSc1cc(-c2ccccc2)n(Cc2c(Cl)cccc2Cl)c(=O)c1C#N	Lassa entry inh inconclusive
O=C(CSc1nc(-c2cccs2)cc(C(F)(F)F)n1)Nc1ccccc1Cl	Marburg entry inh inconclusive (no result: HCV inh, RE007 growth inh)
COc1ccc(C(=O)/C=C2/C(=O)Nc3ccccc32)cc1OC	HCV inh inconclusive, FMDV inh 32µM (no result: Marburg entry inh, Lassa entry inh, RE007 growth inh)
O=[N+]([O-])c1ccc2c(c1)S(=O)(=O)C=C2	Marburg entry inh inconclusive, Lassa entry inh 3.3µM, FMDV inh 32µM (no result: HCV inh, Sm TGR inh, RE007 growth inh)
Cc1cccc2c1Sc1ccc(Cl)cc1CC2N1CCNCC1 (configuration not stated)	HCV inh 12.6µM, FMDV inh inconclusive (no result: Marburg entry inh, Lassa entry inh, Sm TGR inh)
CCOc1ccc(C(=O)Nc2cc(-c3nc4ccccc4[nH]3)ccc2Cl)cc1[N+](=O)[O-]	Marburg entry inh 8.9µM, Lassa entry inh inconclusive, HCV inh inconclusive
O=C(COC(=O)c1ccc2[nH]c3c(c2c1)CCCC3)Nc1ccccc1	Lassa entry inh inconclusive, HCV inh 12.6µM
CCc1ccc(C(O)c2ncc(-c3ccccc3OC)[nH]2)cc1 (configuration not stated)	none (no result: Marburg entry inh, Lassa entry inh, HCV inh, Sm TGR inh)
Cc1cc2cc(CNC(=O)c3ccc(Br)o3)ccc2n1C	Sm TGR inh 14µM (no result: Marburg entry inh, Lassa entry inh)
c1ccc(Cn2nnnc2C(c2ccncc2)N2CCOCC2)cc1 (configuration not stated)	none (no result: FMDV inh)
COc1ccc(C2C(O)C(c3c[nH]c4ccccc34)=NN2C(=O)CCl)cc1 (configuration not stated)	Marburg entry inh 3.2µM, Lassa entry inh inconclusive, HCV inh 0.56µM, Sm TGR inh 8.9µM, FMDV inh 18µM
CN(C)CCCN1C(=O)c2cccc3c(Br)ccc(c23)C1=O	HCV inh inconclusive, Sm TGR inh 8.91µM (no result: Marburg entry inh, Lassa entry inh)
O=C(COc1cccnc1[N+](=O)[O-])Nc1c(Cl)cccc1Cl	none (no result: Sm TGR inh)
CC(C)COc1ccc(Cc2cnc(N)nc2N)cc1	HCV inh inconclusive
COc1ccc(C2NN=C(c3c[nH]c4ccccc34)C2O)cc1 (configuration not stated)	HCV inh 11µM, Sm TGR inh inconclusive (no result: Marburg entry inh, Lassa entry inh, RE007 growth inh)
COc1ccc(CNc2ncnc3c2c(-c2ccccc2)cn3-c2cccc(C)c2)cc1	none (no result: Marburg entry inh, HCV inh, RE007 growth inh)
COCCNC(=O)c1cccc(Nc2nc(-c3ccccc3)c3cc(Cl)ccc3n2)c1	HCV inh 10µM, FMDV inh inconclusive
COc1ccc(CCNC(=O)CCCCCNc2nc(=S)[nH]c3ccccc23)cc1OC	Marburg entry inh inconclusive, Lassa entry inh inconclusive, HCV inh 11µM
O=C(CCSc1ccc(Cl)cc1)c1cccs1	Sm TGR inh 2.24µM, RE007 growth inh inconclusive
NC(=O)c1ccsc1NC(=O)CCS(=O)(=O)c1ccc(Cl)cc1	Sm TGR inh 3.16µM
Cc1cccc(CS(=O)(=O)c2ncc(Cl)c(C(=O)Nc3nnc(C(C)C)s3)n2)c1	Marburg entry inh inconclusive, Lassa entry inh inconclusive, HCV inh 11µM, Sm TGR inh 40µM, FMDV inh 8.9µM
Cc1cccc(NC(=O)CSc2nnc(CNC(=O)c3ccc(S(=O)(=O)N(C)C)cc3)n2-c2ccccc2)c1	Marburg entry inh inconclusive, Lassa entry inh inconclusive, HCV inh inconclusive
COc1ccc(OC)c(NC(=O)CSC2=Nc3ccccc3C3=NC(CCC(=O)NCc4ccco4)C(=O)N23)c1 (configuration not stated)	Lassa entry inh inconclusive, FMDV inh inconclusive (no result: Marburg entry inh, HCV inh, RE007 growth inh)
N#Cc1ccsc1NC(=O)COC(=O)CCS(=O)(=O)c1ccccc1	none (no result: Sm TGR inh)
COc1cc(NC(=O)Cn2c(=O)nc(-c3ccccc3F)c3cc(Cl)ccc32)cc(OC)c1	Lassa entry inh inconclusive (no result: Marburg entry inh, HCV inh, RE007 growth inh)
COC1=CC(=O)c2c(ccc3ncnc(N)c23)C1=O	Marburg entry inh inconclusive, Lassa entry inh inconclusive, HCV inh inconclusive, FMDV inh 2.5µM (no result: Sm TGR inh)
O=C(Nc1ccccc1F)c1ccc2c(Cl)c3c(nc2c1)CCC3	Marburg entry inh inconclusive, Lassa entry inh inconclusive, FMDV inh 10µM (no result: HCV inh, RE007 growth inh)
C=CC[C@]12CC=CC(=O)[C@@]1(O)O[C@H](c1ccc(OC)c(OC)c1)[C@H]2C	FMDV inh 20µM (no result: Marburg entry inh, Lassa entry inh, Sm TGR inh)
C=CC(O)(C#CCN(CC)CC)c1ccccc1 (configuration not stated)	Sm TGR inh 45µM
CC(C)(C)c1ccc(Cn2nnc3c(=O)[nH]c(C4CCN(C(=O)Cc5cccs5)CC4)nc32)cc1	Marburg entry inh 8.2µM, Lassa entry inh inconclusive, FMDV inh inconclusive
O=C(O)CCCN1C(=O)/C(=C\c2ccco2)SC1=S	Marburg entry inh inconclusive, Lassa entry inh inconclusive, Sm TGR inh inconclusive, FMDV inh inconclusive
COc1cccc(NC(=O)CN2C(=O)CSc3ccc(S(=O)(=O)N4CCCC4)cc32)c1	none (no result: Marburg entry inh, HCV inh, RE007 growth inh)
CCC(=O)NCCc1nc2cc(NC(=O)c3cccc(Br)c3)ccc2n1C	none (no result: Marburg entry inh, HCV inh, RE007 growth inh)

Screening results as filed in PubChem.
